± gives the standard deviation. In all, about 3,000 sequences were measured (“pre-steady-state target cleavage rate”: median about 0.0079, highest 2% from about 0.2 on). For the sample, the highest values were picked, then their nearest neighbours and some sequences at random.
System: MILI (PIWIL2) piRISC loaded with piRNA #2 (26 nt)
Assay: pre-steady-state target cleavage rate (min^-1); MIWI and MILI are mouse PIWI proteins and EfPiwi is from a freshwater sponge; tags in brackets are library labels; higher = faster piRNA-guided slicing of the target
Settings: guide: piRNA #2 5'p-UUAGGUAACCCAGUAGAUCCAGAGGA; auxiliary factor: 500 nM mouse GTSF1
Procedure: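 Cleave-'n-Seq: a library of target RNAs (target site embedded in constant flanks, ACAGCATTCCGCGTTAGTGATATCCG... 5' flank; DNA-blocked outside the site) at 0.1 nM was incubated with 1 nM active mouse MILI or MIWI piRISC (synthetic 5'-monophosphorylated piRNA guide) with or without 500 nM mouse GTSF1 at 33 °C for 1 min to 16 h. Uncleaved targets were sequenced and normalised to non-target controls, and the pooled three trials were fitted to a burst-and-steady-state model to give the pre-steady-state cleavage rate (min^-1; k3 is constrained to at most 1e-4). Sequence is the target site only; target names encode pairing extent (gX:gY) and contiguous / 1-mismatch / 2-mismatch / bulge geometry. Fits with R² ≤ 0 are excluded.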

CUUAUCCUCUGGAUCUACUGGGUUAUCCUAA and CUUAUCCUCUGGAUCUACUGGGUUCCUAA are within error of each other in “pre-steady-state target cleavage rate” value: 0.204 ± 0.046 for the first, 0.239 ± 0.11 for the second.

CUUAUCCUCUGGAUCUACUGGGUUUCGUAA and CUUAUCCUCUGGAUCUACUGGGUUAUCUAA are within error of each other in “pre-steady-state target cleavage rate” value: 0.171 ± 0.071 for the first, 0.0884 ± 0.015 for the second.

CUUAUCCUCUGGAUCAACUGGGUUUCCUAA and CUUAUCCUCUGGAUCUACUGGGUUUCCAAA are within error of each other in “pre-steady-state target cleavage rate” value: 0.199 ± 0.072 for the first, 0.134 ± 0.047 for the second.

CUUAACCUCUGGAUCAACUGGGUUUCCUAA and CUUAAGCUCUGGAUCAACUGGGUUUCCUAA are within error of each other in “pre-steady-state target cleavage rate” value: 0.101 ± 0.038 for the first, 0.0481 ± 0.015 for the second.

Compared with CUUAUCCUCUGGAUCUACUGGGUUCACCUAA, CUUAUCCUCUGGAUCUACUGGGUAUCCUAA is lower in “pre-steady-state target cleavage rate” value: 0.0872 ± 0.017 for the first, 0.0336 ± 0.014 for the second.

Going from “CUUAUCCUCUGGAUCUACUGGGUUACCUAA [g2:g26:cont:t1A]” to CUUAUCCUCUGGAUCUACUGGGUUUCCUUA, the “pre-steady-state target cleavage rate” value rises from 0.125 ± 0.023 to 0.413 ± 0.15.

First: CUUAAGCUCAGGAUCAACUGGGUUACCUAA
Second: CUUAAGGACUGGAUCUAUUGGGUUACCUAA
The “pre-steady-state target cleavage rate” value of the first is higher: 0.0432 ± 0.014 for the first, 0.0187 ± 0.0078 for the second.

CUUAAGGAGUGGAUCUUCAGGGUUACCUAA and CUUAAGGUCUGGAUGUACUGGGAUACCUAA are within error of each other in “pre-steady-state target cleavage rate” value: 0.0231 ± 0.0065 for the first, 0.0141 ± 0.01 for the second.

CUUAAGGUCUGGAACUUCUGGGUUACCUAA and CUUAAGCUCAGGAUCUACUGGGUAACCUAA are within error of each other in “pre-steady-state target cleavage rate” value: 0.0253 ± 0.015 for the first, 0.0259 ± 0.0088 for the second.

Going from CUUAACGUCUGGAUCUACUGGGUUACCUUA to CUUAAGGAGUGGAUCUACUGGGUCUACCUAA, the “pre-steady-state target cleavage rate” value falls from 0.0827 ± 0.015 to 0.00823 ± 0.0039.

First: CUUAAGGACUGGAUCUACUGGGUAUACCUAA
Second: CUUAAGGUCUGGAUCUACAGGGUUACCAAA
The “pre-steady-state target cleavage rate” value of the first is lower: 0.0248 ± 0.016 for the first, 0.106 ± 0.017 for the second.

CUUAUCCUCUGGAUCUACUGGGUUACGCUAA and CUUAUCCUCUGGAUCUACUGGGUUUCCUAA are within error of each other in “pre-steady-state target cleavage rate” value: 0.174 ± 0.026 for the first, 0.252 ± 0.072 for the second.

CUUAUCCCUCUGGAUCUACUGGGUUACCUAA and CUUAUCCUCUGGAUCUACUGGGUAUGCUAA are within error of each other in “pre-steady-state target cleavage rate” value: 0.0911 ± 0.022 for the first, 0.092 ± 0.023 for the second.

Compared with CUUAUCCUCUGGAUCUACUGGGUUUACCUAA, CUUAUCCUCUGGAUCUACUGGGUUUGCUAA is higher in “pre-steady-state target cleavage rate” value: 0.107 ± 0.023 for the first, 0.216 ± 0.041 for the second.

CUUAUCCACUGGAUCUACUGGGUUUCCUAA and CUUAUCCUCUGGAUCUACUGGGUUACCCUAA are within error of each other in “pre-steady-state target cleavage rate” value: 0.123 ± 0.034 for the first, 0.132 ± 0.049 for the second.

First: CUUAUCCUCUGGAUCUACUGGGUUCCCUAA
Second: CUUAAGGUGUGGAUCUACUGGGUUACCUUA
The “pre-steady-state target cleavage rate” value of the first is higher: 0.321 ± 0.13 for the first, 0.0353 ± 0.011 for the second.

First: CUUAUCCUCUGGAUGUACUGCGUUACCUAA
Second: CUUAAGGACUGGAUCUACAGGGUUACCAAA
The “pre-steady-state target cleavage rate” value of the first is lower: 0.0106 ± 0.0045 for the first, 0.0404 ± 0.0091 for the second.

Compared with CUUAAGCUCUCGGAUCUACUGGGUUACCUAA, CUUAUCCUCUGGAUCACUGGGUUACCUAA is lower in “pre-steady-state target cleavage rate” value: 0.064 ± 0.015 for the first, 0.0129 ± 0.0061 for the second.

Compared with CUUAAGGAGACCUACUACUGGGUUACACUAA, CUUAAGGUCUGGAUCUACUGGGUUACCUGAA is higher in “pre-steady-state target cleavage rate” value: under 0.0001 for the first, 0.0831 ± 0.035 for the second.

First: CUUAAGCUCUGGAUCUAGUGGGUUUCCUAA
Second: CUUAUCCUCUCGAUCUACUCGGUUACCUAA
The “pre-steady-state target cleavage rate” value of the first is higher: 0.0199 ± 0.0071 for the first, 0.0053 ± 0.0015 for the second.

Going from CUUAAGGAGACCUACUACUGUGGUUACCUAA to CUUAACGUCUGCAUCUACUGGGUUACCUAA, the “pre-steady-state target cleavage rate” value rises from under 0.0001 to 0.126 ± 0.02.

CUUAUCCUCUGGAAUCUACUGGGUUACCUAA and CUUAUCCUCUGGAGUCUACUGGGUUACCUAA are within error of each other in “pre-steady-state target cleavage rate” value: 0.156 ± 0.035 for the first, 0.175 ± 0.039 for the second.

Compared with CUUAUCCUCUGAAUCUACUGGGUUACCUAA, CUUAUCCUCUGGGUCUACUGGGUUACCUAA is higher in “pre-steady-state target cleavage rate” value: 0.109 ± 0.023 for the first, 0.206 ± 0.035 for the second.

First: CUUAUCCUCUGGUCUACUGGGUUACCUAA
Second: CUUAUCCUCUGGACUCUACUGGGUUACCUAA
The “pre-steady-state target cleavage rate” value of the first is higher: 0.983 ± 0.34 for the first, 0.0887 ± 0.019 for the second.

Going from CUUAUCCUCUGGCUCUACUGGGUUACCUAA to CUUAAGCUCUGGAUGUACUGGGUUUCCUAA, the “pre-steady-state target cleavage rate” value falls from 1.12 ± 0.3 to 0.0435 ± 0.021.

CUUAAGGUCUGGAUCUACAGGGUUAGCUAA and CUUAAGCUCUGUAUCUACUGGGUUACCUAA are within error of each other in “pre-steady-state target cleavage rate” value: 0.0446 ± 0.012 for the first, 0.0444 ± 0.0099 for the second.

First: CUUAAGGAGUGGAUCUACAGGGUUUCCUAA
Second: CUUAAGGUCUGGAUCUACUGGGUUACCUAU [g2:g23:cont:t1U]
The “pre-steady-state target cleavage rate” value of the first is lower: 0.056 ± 0.012 for the first, 0.101 ± 0.014 for the second.

First: CUUAUCCUCUGGAUGUAGUGGGUUACCUAA
Second: CUUAUCCUCUGAUCUACUGGGUUACCUAA
The “pre-steady-state target cleavage rate” value of the first is lower: 0.0679 ± 0.01 for the first, 0.123 ± 0.029 for the second.

Going from CUUAACCUCUGCAUCUACUGGGUUACCAAA to CUUAUCCUCUGCAUCUACUGCGUUACCUAA, the “pre-steady-state target cleavage rate” value falls from 0.173 ± 0.055 to 0.0198 ± 0.0066.

Compared with CUUAUCCUCUGGAUCUACUGGGUUACCAAA, CUUAUCCUCUGGCAUCUACUGGGUUACCUAA is higher in “pre-steady-state target cleavage rate” value: 0.13 ± 0.023 for the first, 2.56 ± 1.7 for the second.

Compared with CUUAACCUCUGCAUCUACUGGGUUACCUUA, CUUAUCCUCUGCAUCUACUGGGUUACCAAA is higher in “pre-steady-state target cleavage rate” value: 0.178 ± 0.048 for the first, 0.408 ± 0.12 for the second.

First: CUUAUCCUCUGCAUCUACUGGGUUACCUUA
Second: CUUAUCCUCUGCGAUCUACUGGGUUACCUAA
The “pre-steady-state target cleavage rate” value of the first is higher: 0.466 ± 0.13 for the first, 0.0876 ± 0.015 for the second.

First: CUUAUCCUCUGGGAUCUACUGGGUUACCUAA
Second: CUUAUCCUCUGCAUCUACUGGGUUACCUAA
The “pre-steady-state target cleavage rate” value of the first is lower: 0.137 ± 0.023 for the first, 0.275 ± 0.056 for the second.

Compared with CUUAUCCUCUGGAUCUACUGGGUUACCUUA, CUUAAGCUCUGGAUCUACCGGGUUACCUAA is lower in “pre-steady-state target cleavage rate” value: 0.13 ± 0.026 for the first, 0.0213 ± 0.0061 for the second.

Going from CUUAAGCUCUGGAUCUACUGGGUUCACCUAA to CUUAAGGAGUGGAUCUUCUGGGUUACCUUA, the “pre-steady-state target cleavage rate” value falls from 0.0506 ± 0.017 to 0.014 ± 0.007.

CUUAUCCUCUGCAUCUACUGGGUUACGUAA was tested, and the “pre-steady-state target cleavage rate” value was 0.483 ± 0.2.
